From PubChem BioAssay AID1851 (National Center for Advancing Translational Sciences (NCATS), 2009)
Among all 16,000 compounds or so, about 5,700 (36%) were called active. Inconclusive results (about 24%) are left out. The call rests on the fitted dose curve; in most records, active means well fitted curve in the direction sought with a large enough effect; inconclusive means small, poorly fitted or top-dose-only effect, or effect the other way; inactive means no such curve, though single readings can be large or run the other way. The list shows a part of the results.

Biological target: Cytochrome P450 1A2 (Homo sapiens) (UniProt P05177)
Sequence (P05177 whole entry, looked up): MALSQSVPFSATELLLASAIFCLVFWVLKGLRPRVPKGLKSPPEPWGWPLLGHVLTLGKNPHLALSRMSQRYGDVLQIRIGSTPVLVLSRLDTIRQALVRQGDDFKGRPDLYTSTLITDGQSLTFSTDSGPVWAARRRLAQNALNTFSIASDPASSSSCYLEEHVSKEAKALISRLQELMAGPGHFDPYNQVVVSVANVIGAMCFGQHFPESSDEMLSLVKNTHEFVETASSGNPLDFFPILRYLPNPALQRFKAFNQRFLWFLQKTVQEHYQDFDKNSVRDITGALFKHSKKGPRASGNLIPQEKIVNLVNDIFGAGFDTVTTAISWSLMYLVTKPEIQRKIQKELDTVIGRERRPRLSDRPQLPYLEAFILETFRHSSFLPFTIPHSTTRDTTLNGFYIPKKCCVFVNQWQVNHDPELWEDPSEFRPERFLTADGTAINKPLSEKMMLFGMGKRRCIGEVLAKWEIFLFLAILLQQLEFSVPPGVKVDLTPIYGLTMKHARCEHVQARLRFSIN
Assay: Cytochrome panel assay with activity outcomes
Conditions: recombinant CYP, pro-luciferin dealkylation, luminescence, p450-cyp1a2; series mostly up to 57.1 µM; activity, negative = inhibition: at the top concentration
Procedure: The P450 gene superfamily is involved in the metabolism and clearance of xenobiotics. This assay used various human CYP P450 isozymes to measure the dealkylation of various pro-luciferin substrates to luciferin. The luciferin is then measured by luminescence after the addition of a luciferase detection reagent. Pro-luciferin substrate concentration in the assay was equal to its KM for its CYP P450 isozyme. Inhibitors and some substrates limit the production of luciferin, and decrease measured luminescence.
NCGC Assay Protocol Summary:
1, Reagent, 2 uL, Isozyme and Pro-Luciferin
2, Library compounds, 23 nl, 40 uM to 0.24 nM dilution series
3, Controls, 23 nl, Isozyme specific inhibitor
4, Reagent, 2 uL, NADPH regeneration solution
5, Incubation time, 60 min, Isozyme specific temperature
6, Reagent, 4ul, Detection reagent
7, Incubation time, 20 min, Isozyme specific temperature
8, Detection, 1 sec, ViewLux luminescent read
The luciferase-based P450-GloTM Screening Systems were obtained from Promega (Madison, WI) for CYP 1A2 (V9770), CYP 2C9 (V9790), CYP2 C19 (V9880), CYP 2D6 (V9890), and CYP 3A4 Luciferin-PPXE (V9910) and were adapted for 1,536-well microplates and an automated protocol. The control compounds furafylline for 1A2 (F124), sulfaphenazole for CYP 2C9 (S0758), ketoconazole for CYP 2C19 (K1003), quinidine for 2D6 (Q3625), and ketoconazole for 3A4 (K1003) were purchased from Sigma Aldrich (St. Louis, MO). Recombinant P450 enzymes were obtained from baculovirus constructs expressed in insect cells (BD/Gentest).
Medium-binding white solid Kalypsys plates used. Mixtures kept on ice. 1A2: 10 nM 1A2, 100 uM Luc-ME, 100 mM KPO4; 2C9: 10 nM 2C9, 100 uM Luc-H, 25 mM KPO4; 2C19: 5 nM 2C19, 10 uM Luc-H EGE, 50 mM KPO4; 2D6: 5 nM 2D6, 30 uM Luc-ME EGE, 100 mM KPO4; 3A4: 10 nM, 25 uM Luc-PPXE. All amounts are reflected in their final concentration, working concentration is 2x.
NADPH regeneration solution: 1.3 mM NADP+, 3.3 mM glucose-6-phosphate, 3.3 mM MgCl2, 0.4 U/mL glucose-6-phosphate dehydrogenase for all isozymes, 200 mM KPO4 for 3A4. Mixture prepared at RT but kept on ice during automated run.
RT incubation in auxilliary plate hotel for 1A2, 2D6, and 3A4; 37C for 2C9 and 2C19.
Keywords: P450, CYP1A2, CYP2C19, CYP2C9, CYP2D6, CYP3A4, Luciferase, MLSMR, MLSCN, NIH Roadmap, qHTS, NCGC
On the % scale 0 is the no-effect control and ±100 the full control effect.

activity, negative = inhibition, inactive:
CC(=O)NN1C(=O)c2ccc(Oc3cccc([N+](=O)[O-])c3)cc2C1=O -11.1%, Cc1cccc(N2CCN(CC(=O)Nc3ccc(-n4cnnn4)cc3)CC2)c1C 1.94%, CCOC(=O)C1=C(CSc2nc3ccccc3s2)NC(=O)NC1c1cc(C)ccc1C (centres undefined) -22.3%, CC(=O)NNC(=O)CCC(=O)Nc1ccccc1 -3.3%, CCC(C#CCN1CCCCC1)(CC)OCCC#N -28.1%, O=C1[C@H]2[C@H]3[C@H](O)[C@H](O)C/C(=N/OCc4ccccc4)[C@@H]3CC[C@@H]2C(=O)N1C[C@@H]1CCCO1 1.8% [at 11.4 µM], CCN(CC)C(=O)Cn1cnc([N+](=O)[O-])n1 5.71%, NC(N)=NNC(=O)C(=O)O -1.69% [at 11.4 µM], CC(=O)OC[C@@H]1O[C@H](C/C=N\OC[C@@H](O)COCc2ccco2)C=C[C@@H]1OC(C)=O 1.52% [at 11.4 µM], CC1(C)[C@@H]2CC[C@]1(C)[C@@H](OC(=O)/C=C\c1ccccc1)C2 -3.39% [at 2.29 µM], CCCCCCCCCCCCCCCCCCNC(=O)OC[C@@H](COP(=O)([O-])OCC[n+]1ccsc1)OC 16.8%, CC(C)CC1NC(=S)N(C2CCCCC2)C1=O (centres undefined) -15.6%, CCC1CCCCN1Cc1cc(OC)c(O)c([N+](=O)[O-])c1 (centres undefined) -1.7%, CCCN(C(=O)Cc1nc(N)n[nH]1)C1(C(=O)Nc2ccccc2C)CCCCC1 -8.95%, Cc1ccnc(N2C(=O)C3C4CC(C(Br)C4Br)C3C2=O)c1 (centres undefined) 8.01%, COc1ccc(NC(=O)N2CCCC3(CCNCC3)C2)cc1 -1.6%, O=C1CCCN1CC(O)CS(=O)(=O)c1ccccc1 (centres undefined) 5.91%, CN1CC[C@@]2(CCCN(C(=O)c3cccc(F)c3)C2)C1 5.25%, Cc1cc(=O)[nH]c(-n2[nH]c(C)cc2=O)n1 -3.59%, Cc1ccc(-n2ncc3c(=O)n(CC(=O)NCC4CCCO4)cnc32)cc1 (centres undefined) -21.7%, CCCNC(=O)OC[C@@H]1O[C@H](CCO/N=C2\c3cc(OC)ccc3O[C@H](c3cccc(OC)c3)[C@H]2O)C=C[C@@H]1Oc1ccc(OC)cc1 -14.6% [at 11.4 µM], COc1cccc2c1C(=O)c1c(O)c3c(c(O)c1C2=O)C[C@@](O)(C(=O)CO)C[C@H]3O[C@H]1C[C@@H](N)[C@H](O)[C@@H](C)O1.[W] -11.9% [at 11.4 µM], Cc1nn(C(=O)CN2C(=O)c3ccccc3C2=O)c(C)c1Br -9.22%, O=C(O)c1cccc2cccc(-c3cccc4cccc(C(=O)O)c34)c12 -12.3% [at 2.29 µM]

AC50, active:
CCN(c1ccc(NC(=O)COC(=O)c2ccc3ccccc3n2)cc1)C(C)C 2.51 µM, CCOC(=O)c1cccc(C(=O)OCC)n1 12.6 µM, CCCc1nnc(NC(=O)c2cccs2)s1 0.631 µM, COc1ccc(NC(=O)c2cccs2)c([N+](=O)[O-])c1 3.16 µM, O=[N+]([O-])c1cccc2cn[nH]c12 2.51 µM, Cc1cc(Oc2ccccc2)nc(-c2ccccc2)n1 1.58 µM, O=[N+]([O-])c1cccc2c[nH]nc12 2.51 µM, Cc1cc(C)nc(Nc2n[nH]c(-c3cccc4ccccc34)n2)n1 4.47 µM, FC(F)(F)c1nnc2c(Sc3ccccc3)nc3ccc(Cl)cc3n12 0.708 µM, COc1ccccc1CCn1c(=O)c(-c2cccc(F)c2)nc2cncnc21 1.58 µM, O=c1cnc2cnc(N3CCOCC3)nc2n1CCc1ccccc1 3.16 µM, Cc1ccc(-n2c(O)c(/C=N/n3cnnc3)c3ccccc3c2=O)cc1 17.8 µM, COc1ccc2c(=O)c(-c3ccccc3)c(C)oc2c1 2.51 µM, Cc1cccc(CNc2ccnc(-c3ccccc3CN(C)C)n2)c1 3.16 µM, CSc1nc2c(c(C(F)(F)F)n1)CC(C)CC2 (centres undefined) 25.1 µM, S=C(NCCSCc1c(Cl)cccc1Cl)Nc1ccccc1 1.41 µM, COc1ccc(CNc2ccnc(-c3ccccc3OC)n2)c(OC)c1 5.01 µM, CCCCCOc1ccc(OC(=O)c2ccncc2)cc1 12.6 µM, Cc1ccc(OCCNC(=O)c2cncc(Br)c2)cc1C 14.1 µM, COCCn1c(=O)c(-c2ccc(Cl)cc2)nc2cnc(OC)nc21 0.398 µM, Cc1c2cnccc2c(C)c2c1c1ccccc1n2CCOC(=O)c1ccccc1 0.0794 µM, Cc1ccc(C(c2ccc(C)o2)c2cccc([N+](=O)[O-])c2O)o1 11.2 µM, CCc1ccc(-c2cc(C(=O)NCc3ccco3)c3ccccc3n2)s1 3.55 µM, CN(C)c1ccc(-c2ccc3ncnc(N(C)C)c3c2)cc1 0.158 µM, O=[N+]([O-])c1ccc(-c2cnc(SCc3ccccc3Cl)[nH]2)cc1 6.31 µM
